Molecules are shown by their SMILES. Results filed as inconclusive are left out. Active and inactive are the calls of the source. The call rests on the fitted dose curve; in most records, active means well fitted inhibition curve with a large enough effect in the repeat runs; inconclusive means weak or mixed curves; inactive means no such curve, though single readings can be large or run the other way.
Potency means the concentration at half of the fitted maximal effect.

Chain of Cytochrome P450 2C9 (Homo sapiens) (P11712 whole entry, looked up): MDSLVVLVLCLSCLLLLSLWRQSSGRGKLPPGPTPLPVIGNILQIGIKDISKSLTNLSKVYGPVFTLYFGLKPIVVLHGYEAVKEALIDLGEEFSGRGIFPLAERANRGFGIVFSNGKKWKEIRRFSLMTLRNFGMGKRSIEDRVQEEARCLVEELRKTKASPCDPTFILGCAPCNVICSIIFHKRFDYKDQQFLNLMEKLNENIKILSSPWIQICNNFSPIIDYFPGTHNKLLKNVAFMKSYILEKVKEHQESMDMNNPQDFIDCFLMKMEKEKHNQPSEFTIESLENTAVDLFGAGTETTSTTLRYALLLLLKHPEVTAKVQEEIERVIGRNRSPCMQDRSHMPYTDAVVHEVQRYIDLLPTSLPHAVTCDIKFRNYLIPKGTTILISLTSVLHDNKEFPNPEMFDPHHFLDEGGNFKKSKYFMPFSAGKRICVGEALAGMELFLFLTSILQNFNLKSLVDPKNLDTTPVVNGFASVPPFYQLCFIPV

This test concerns the target Cytochrome P450 2C9 (Homo sapiens) (UniProt P11712). Nature of the test: Cytochrome P450 family 2 subfamily C member 9 (CYP2C9) small molecule antagonists: luciferase biochemical (cell-free) qHTS assay (AID 1645842). Further: nearly all actives have a fitted effect of over 55% in size. The conditions noted are these: P450-Glo CYP2C9 enzyme assay, luciferin luminescence; series mostly up to 57.4 µM. In a few lines: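 Luminescence, after 20 min with luciferin detection reagent, reflected CYP2C9 turnover during a 1 h NADPH-driven reaction at 37C. Enzyme-substrate mix contained 0.4% bovine serum albumin and was preincubated with compound 10 min at room temperature.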
(qHTS replaces the single test concentration by a dilution series.)
As for `O=C(Nc1ccccc1C(=O)Nc1ccc(CCO)cc1)c1ccc([N+](=O)[O-])cc1`, the Potency entry is “inactive”.
As to `Cc1cccc(-c2[nH]ncc2-c2ccnc3ccccc23)n1`, the Potency is 9.52 µM (active).
The result for `N#Cc1cccc(C(=O)Nc2cc(-c3ccccc3)nn2-c2ccccc2)c1` reads 2.39 µM (active).
The result for `C=CCCN1CCC2(CC1)CN(C(=O)c1c(F)cccc1F)c1ccc(Cl)cc12` reads 13.5 µM (active); that for `O=c1cc(N2CCOCC2)nc2c3ccccc3ccn12`, 15.1 µM (active).
The result for `O=C(N[C@@H]1CCCc2c1cnn2-c1ccc(F)cc1F)c1ccccn1` reads 21.3 µM (active).
Consider `COc1ccc2c(c1)C(C(=O)N(Cc1ccc(N(C)C)cc1)c1ccc(C(C)C)cc1)CCC2` (centres undefined), for which the Potency was 5.35 µM (active).
To `CCCOc1ccc(S(=O)(=O)N2CCN(CCO)CC2)cc1-c1nc2c(CCC)cn(CC)c2c(=O)[nH]1` belongs 5.35 µM (active); to `Cc1cc(C(=O)Cn2cc(C#N)ccc2=O)c(C)n1Cc1ccccc1`, 16.9 µM (active).
To `Cn1ncc(Cl)c1-c1cc(C(=O)N[C@H](CN)Cc2cccc(F)c2)sc1Cl` belongs 9.52 µM (active).
As to `Nc1ncnc2c1c(-c1ccc(Cl)cc1)nn2-c1cccc(-c2cnnn2Cc2cccc(-c3ccccc3)c2)c1`, the Potency was 0.536 µM (active).
To `CCCCCCCCCC(=O)O` belongs “inactive”.
The result for `O=C(NCCN1CCC(n2c(=O)[nH]c3ccccc32)CC1)c1cc2cc(F)ccc2[nH]1` reads 3.38 µM (active).
In the case of `N#C/C(=C1\Nc2ccccc2S1)c1ccnc(NCCc2cccnc2)n1`, the Potency was 0.239 µM (active).
To `CN(C)CCOc1cc(NS(=O)(=O)c2c(Cl)cc(C(F)(F)F)cc2Cl)ccc1Cl` belongs 8.49 µM (active).
To `C[C@H]1CO[C@@H]2Cn3cc(C(=O)NCc4ccc(F)cc4F)c(=O)c(O)c3C(=O)N12` belongs “inactive”; to `Clc1cccc(COc2cncc(N3CCNCC3)n2)c1`, “inactive”; to `O=S(=O)(c1ccc(Cl)cc1)N1CCN(c2ccnc3cc(Cl)ccc23)CC1`, 2.39 µM (active).
To `O=C(Nc1cccc([N+](=O)[O-])c1)c1cccc(S(=O)(=O)N2CCCCCC2)c1` belongs 6.01 µM (active).
`O=C(Nc1ccc(N2C(=O)[C@@H]3[C@H](C2=O)[C@@H]2C=C[C@H]3C2)c(Cl)c1)c1ccccn1`: the Potency was 12 µM (active).
For the compound `Cc1nc2cc(C(=O)NCc3ccccn3)nn2c(C)c1Cc1cccc(Cl)c1`, the Potency is 1.2 µM (active).
With `Cc1cc(C)c2c(c1)C(N(Cc1cc(C(F)(F)F)cc(C(F)(F)F)c1)c1nnn(C)n1)CCCN2CC1CCC(C(=O)O)CC1` (centres undefined), the Potency was 10.7 µM (active).
To `COC(C)=O` belongs “inactive”; to `Cc1c(Cl)cccc1S(=O)(=O)Nc1nc(NCCc2ccccc2)nc2c1CN(Cc1ccccc1)CC2`, 6.01 µM (active); to `CCc1cnc(N2CCC(c3nc(COc4ccc(-n5cnnn5)cc4)cs3)CC2)nc1`, “inactive”.
Take `CCCCCCCCCCCCCCCC(=O)OC/C=C(C)/C=C/C=C(C)/C=C/C1=C(C)CCCC1(C)C`: the Potency is 13.5 µM (active).
With `Cn1c(CO)c(-c2ccccc2)c2cc([N+](=O)[O-])ccc21`, the Potency was 19 µM (active).
To `COc1cc(C(=O)NC(=S)Nc2cccc(NC(=O)c3ccccc3)c2)cc(OC)c1OC` belongs 3.79 µM (active); to `CCN(CCNC(=O)Nc1ccccc1Br)c1cccc(C)c1`, 3.79 µM (active).
To `CN(C)[C@@H]1CCc2[nH]c3ccc(NC(=O)c4ccc(F)cc4)cc3c2C1` belongs “inactive”; to `COc1cc(C(=O)NCC2(N(C)C)CCCC2)cc(OC)c1OCc1ccccc1`, “inactive”.
Take `O=C(NCc1ccc(OC(F)(F)F)cc1)C1c2c(F)cccc2C(=O)N1CCc1ccccn1` (centres undefined): the Potency is 3.79 µM (active).
To `O=C(c1ccc(Cl)cc1)N1CCN(c2ccnc3cc(Cl)ccc23)CC1` belongs 8.49 µM (active).
To `CC(C)Nc1nc(Nc2ccccc2)nc(-c2ccccc2)n1` belongs 7.56 µM (active); to `Fc1ccc(-c2nc(-c3ccccc3F)[nH]c2-c2ccncc2)cc1`, 1.69 µM (active); to `COc1ccc(-c2cc3onc(-c4ccncc4)c3c(=O)n2C)cc1`, 0.952 µM (active).
To `CN[C@@H]1CCc2[nH]c3ccc(C(N)=O)cc3c2C1` belongs “inactive”; to `O=C(NCCCN1CCC2(CC1)OCc1ccccc12)[C@H]1CCCN1Cc1ccccc1`, “inactive”.
As to `O=S(=O)(O)Oc1ccc(C(c2ccc(OS(=O)(=O)O)cc2)c2ccccn2)cc1`, the Potency entry is “inactive”.
